Consider 19 compounds from PubChem BioAssay (NCATS).

A short description of assay [1]: Primary qHTS for inhibitors of nuclear receptor binding SET domain protein 2 (NSD2) in an isogenic RCH-ACV NSD2 p.E1099K mutant (9B) (AID 1645876). Note: nearly all actives have a fitted effect of over 70% in size. Note: potency is the fitted concentration of half-maximal effect. To be noted: RCH-ACV (leukaemia line) NSD2 E1099K (9B) viability, CellTiter-Glo, 72 h; series mostly up to 44.9 µM. (In qHTS, concentration-response curves come from the screen itself.)
Assay [2] concerns the target Calcium and integrin-binding protein 1 (Homo sapiens) (UniProt Q99828). The experiment in a line: Primary qHTS for Identification of Calcium Integrin Binding Protein 1 (CIB1) Competitor (AID 1508620).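 Note: GST tagged CIB1 binding a fluorescein labelled alphaIIb integrin peptide tracer; top concentration of the series differs between compounds.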 To be noted: CIB1-GST / FITC-alphaIIb peptide fluorescence polarization; series mostly up to 114 µM. The procedure, abridged:
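CIB1-GST (1 uM final) and compound incubated 15 min at room temperature before adding FITC-alphaIIb peptide tracer (100 nM final). Competition for binding read by fluorescence polarization (ex 480, em 540) after another 15 min at room temperature.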

In assay [3] the target is Cytochrome P450 2D6 (Homo sapiens) (UniProt P10635). Briefly: Cytochrome P450 family 2 subfamily D member 6 (CYP2D6) small molecule antagonists: luciferase biochemical (cell-free) qHTS assay (AID 1645840; active = well fitted curve in the direction sought with a large enough effect in the repeat runs; an effect the other way counts as inactive or inconclusive; note: nearly all actives have a fitted effect of over 55% in size; note: potency is the fitted concentration of half-maximal effect). To be noted: P450-Glo CYP2D6 enzyme, luciferin luminescence, 1 h; series mostly up to 57.4 µM. The procedure, abridged:
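P450-Glo luminescent screen: recombinant CYP2D6 enzyme–proluciferin substrate mix preincubated with compound 10 min at room temperature, then NADPH regeneration added for 1 h at room temperature. Detection reagent added for 20 min; luciferin light read as relative luminescence units.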

Assay [4] deals with Cytochrome P450 3A4 (Homo sapiens) (UniProt P08684). Briefly: Cytochrome P450 family 3 subfamily A member 4 (CYP3A4) small molecule antagonists: luciferase qHTS assay (AID 1645841; active = well fitted curve in the direction sought with a large enough effect in the repeat runs; an effect the other way counts as inactive or inconclusive; note: nearly all actives have a fitted effect of over 45% in size). To be noted: P450-Glo CYP3A4 enzyme assay, luciferin luminescence; series mostly up to 57.4 µM. Put shortly: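 Luminescent CYP3A4 activity readout: compounds plus enzyme-substrate mix 10 min at room temperature, reaction started with NADPH regenerating system for 1 h, stopped with detection reagent, read after 20 min. Ketoconazole served as control.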
Sequence of Cytochrome P450 3A4 (Homo sapiens) (P08684 whole entry, looked up): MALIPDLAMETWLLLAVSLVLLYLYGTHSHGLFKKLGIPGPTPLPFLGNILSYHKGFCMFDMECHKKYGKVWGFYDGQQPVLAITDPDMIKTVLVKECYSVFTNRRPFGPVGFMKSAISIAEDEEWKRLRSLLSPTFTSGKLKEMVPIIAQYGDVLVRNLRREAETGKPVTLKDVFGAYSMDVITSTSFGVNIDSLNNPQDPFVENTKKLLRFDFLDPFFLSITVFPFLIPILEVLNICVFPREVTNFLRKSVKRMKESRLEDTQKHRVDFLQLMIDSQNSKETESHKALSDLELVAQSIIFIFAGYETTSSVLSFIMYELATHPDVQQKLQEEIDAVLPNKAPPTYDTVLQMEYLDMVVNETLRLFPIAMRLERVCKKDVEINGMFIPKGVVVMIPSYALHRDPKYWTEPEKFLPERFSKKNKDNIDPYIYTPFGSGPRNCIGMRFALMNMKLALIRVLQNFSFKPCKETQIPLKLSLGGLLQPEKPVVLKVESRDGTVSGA

The target of assay [5] is Cytochrome P450 2C9 (Homo sapiens) (UniProt P11712). Briefly: Cytochrome P450 family 2 subfamily C member 9 (CYP2C9) small molecule antagonists: luciferase biochemical (cell-free) qHTS assay (AID 1645842; active = well fitted curve in the direction sought with a large enough effect in the repeat runs; an effect the other way counts as inactive or inconclusive; note: nearly all actives have a fitted effect of over 55% in size; note: potency is the fitted concentration of half-maximal effect). To be noted: P450-Glo CYP2C9 enzyme assay, luciferin luminescence; series mostly up to 57.4 µM. Put shortly: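 Luminescence, after 20 min with luciferin detection reagent, reflected CYP2C9 turnover during a 1 h NADPH-driven reaction at 37C. Enzyme-substrate mix contained 0.4% bovine serum albumin and was preincubated with compound 10 min at room temperature.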
Sequence of Cytochrome P450 2C9 (Homo sapiens) (P11712 whole entry, looked up): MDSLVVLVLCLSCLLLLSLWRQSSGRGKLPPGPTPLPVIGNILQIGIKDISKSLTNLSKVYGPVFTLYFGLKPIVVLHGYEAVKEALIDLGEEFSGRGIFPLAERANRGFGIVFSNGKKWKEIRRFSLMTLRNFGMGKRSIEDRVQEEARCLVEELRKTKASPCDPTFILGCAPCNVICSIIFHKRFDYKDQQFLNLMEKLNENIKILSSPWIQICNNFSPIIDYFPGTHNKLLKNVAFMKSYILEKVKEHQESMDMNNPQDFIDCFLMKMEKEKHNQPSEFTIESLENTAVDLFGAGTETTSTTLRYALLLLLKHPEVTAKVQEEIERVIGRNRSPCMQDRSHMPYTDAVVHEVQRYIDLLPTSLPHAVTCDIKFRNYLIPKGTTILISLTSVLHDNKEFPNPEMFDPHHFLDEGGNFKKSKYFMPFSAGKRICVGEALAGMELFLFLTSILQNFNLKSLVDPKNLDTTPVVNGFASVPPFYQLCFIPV

The nature of assay [6]: Confirmatory qHTS for small molecule stabilizers of the endoplasmic reticulum resident proteome: Secreted ER Calcium Modulated Protein (SERCaMP) assay (AID 1508628).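 Note: SH-SY5Y cells given compound 16 h then thapsigargin 100 nM for 4 h; nearly all actives have a fitted effect of over 40% in size.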 To be noted: SERCaMP secreted luciferase ER calcium/proteostasis reporter; series mostly up to 156 µM. The procedure, abridged:
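We seeded SH-SY5Y-GLuc-SERCaMP cells, added compounds (three concentrations in the primary run, eleven up to 76.6 uM in confirmation), incubated 16 h, depleted ER calcium with thapsigargin, and read luciferase 4 h later.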

Several values for one entry are separate records, joined by “and”; a condition that tells them apart may be missing. Identical values can stand only once. Results filed as inconclusive are left out. Activity calls are given as the source filed them. Unless noted, calls come from the whole dose curve; as a rule, active = well fitted curve in the direction sought with a large enough effect; inconclusive = small, poorly fitted or top-dose-only effect, or another doubt; inactive = no such curve, though single readings can be large; an effect the other way counts as inactive or inconclusive. Where a SMILES comes first, the peptide text is derived from it. Bridges are numbered along the chain shown (N, C = ends). [ ]: non-standard residue; d: D form. NMeY = CN[CH](Cc1ccc(O)cc1)C(=O)O

Sequence of Cytochrome P450 2D6 (Homo sapiens) (P10635 whole entry, looked up): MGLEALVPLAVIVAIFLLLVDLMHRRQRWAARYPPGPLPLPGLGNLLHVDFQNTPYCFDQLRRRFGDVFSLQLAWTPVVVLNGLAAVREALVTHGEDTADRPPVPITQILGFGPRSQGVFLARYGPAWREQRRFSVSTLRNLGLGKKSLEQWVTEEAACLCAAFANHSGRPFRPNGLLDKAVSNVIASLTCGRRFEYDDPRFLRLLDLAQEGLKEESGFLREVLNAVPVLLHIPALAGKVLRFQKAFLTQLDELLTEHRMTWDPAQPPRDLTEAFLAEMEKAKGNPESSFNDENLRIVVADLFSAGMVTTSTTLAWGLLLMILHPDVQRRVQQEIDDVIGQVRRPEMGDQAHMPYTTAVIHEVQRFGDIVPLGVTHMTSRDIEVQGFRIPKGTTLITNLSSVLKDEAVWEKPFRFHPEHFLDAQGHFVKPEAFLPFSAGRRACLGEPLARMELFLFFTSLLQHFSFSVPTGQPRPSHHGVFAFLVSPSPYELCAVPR
Sequence of Calcium and integrin-binding protein 1 (Homo sapiens) (Q99828 whole entry, looked up): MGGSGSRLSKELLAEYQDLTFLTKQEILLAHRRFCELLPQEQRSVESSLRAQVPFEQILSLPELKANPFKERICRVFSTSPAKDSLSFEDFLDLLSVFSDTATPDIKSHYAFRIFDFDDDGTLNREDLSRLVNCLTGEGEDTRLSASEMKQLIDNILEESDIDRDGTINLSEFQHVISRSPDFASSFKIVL

Regarding `CCc1c(-c2ccccc2)c(-c2ccccc2)nn1-c1ccccc1-c1cccc(OCC(=O)O)c1`, the Potency result in assay [1] was “inactive”.

In the case of `C=C1CCC2C(C)(COC(C)=O)CCCC2(C)C1CCC(C)CC(=O)O` (stereo not given), in assay [1], the Potency result is “inactive”.

For the compound `CCOC(=O)C(CCc1ccccc1)NC(C)C(=O)N1C(=O)N(C)CC1C(=O)O` (stereo not given), the Potency result in assay [2] and in assay [1] was “inactive” in each case.

Turning to `CC1CC[C@]2(C(=O)O)CC[C@]3(C(=O)O)C(=CCC4[C@@]5(C)CC[C@H](OC6OC(C)C(O)C(OC7OC(CO)C(O)C(O)C7O)C6O)C(C)(C)C5CC[C@]43C)C2C1C` (stereo not given in full), the Potency result in assay [2] and in assay [1] was “inactive” each time.

For the compound `Cc1ccc(S(=O)(=O)c2ccc([N+](=O)[O-])o2)cc1`, in assay [2], the Potency entry is “inactive”. For the same compound, in assay [1], the Potency was 649 nM (active).

On to `C[C@H](O)[C@H](O)/C=C/c1cccc(O)c1CO`, for which the Potency result in assay [2] and in assay [1] was “inactive” throughout.

For `Nc1nccn2c(C3CCC(C(=O)O)CC3)nc(-c3cc4cccc(Cl)c4[nH]3)c12` (stereo not given), the Potency entry in assay [3] is “inactive”. Further, the Potency in assay [1] is 1.29 µM (active) and 3.72 µM (active).

With `C=C(C(=O)O)C1CC(O)C2(C)CCCC(=C)C2C1` (stereo not given), the Potency entry in assay [2] and in assay [1] was “inactive” throughout.

For the compound `CC1C(=O)CC2C3CCC(C(=O)O)C12CC3(C)CO` (stereo not given), the Potency result in assay [2] and in assay [1] was “inactive” each time.

Turning to `CN1CCN(C2CCC(n3cc(-c4ccc(Oc5ccccc5)cc4)c4c(N)ncnc43)CC2)CC1` (stereo not given), the Potency in assay [3] is 12 µM (active); in assay [1], 20.5 nM (active) and 74.2 nM (active). Besides, the Potency result in assay [4] and in assay [5] was “inactive” each time.

For `COc1cc(O)cc(C)c1C(=O)O[C@H]1[C@@H](OC(C)=O)[C@H](n2ccc(=O)[nH]c2=O)O[C@@H]1CO`, the Potency result in assay [2] and in assay [1] was “inactive” throughout.

Regarding `CCc1c(C)nc2c(-c3cnn(-c4cc(CO)ccn4)c3)c[nH]n2c1=O`, in assay [1], the Potency result is “inactive”.

Regarding `Cc1cccc(C)c1-n1c(=O)c2cnc(Nc3ccc(N4CCN(C)CC4)cc3)nc2n2c3ccccc3nc12`, in assay [3], the Potency result is “inactive”. Further, the Potency in assay [1] was 205 nM (active).

Consider `Cc1ccc(N)cc1O`, for which, in assay [6], the outcome was inactive. The Potency was 2.45 µM (active) in assay [3] and 20 µM (active) in assay [5].

As for `CC1(C)C=CN2C(=O)C3=CCCN3C(=O)[C@@H]2C[C@@]12Nc1ccccc1C2=O`, the Potency result in assay [1] was “inactive”.

With `CCOc1cc(C(=O)N2CCC(N3CCN(C)CC3)CC2)ccc1Nc1ncc2c(n1)N(C1CCCC1)c1ccccc1C(=O)N2C`, in assay [1], the Potency was 1.15 µM (active) and 1.86 µM (active).

Take `COC(=O)c1ccnc(-c2cc(C(=O)NCCc3ccccc3)ccn2)c1`: the Potency result in assay [2] and in assay [1] was “inactive” in each case.

Take `C=C(C)C(=O)OC1CC2(C)OC(=CC2=O)C(=C)CC2OC(=O)C(COC)C12` (stereo not given): the Potency in assay [1] is 4010 nM (active).

Take `CCC(C)C1NC(=O)C2CCCN2C(=O)C(NC(C)=O)C(C)OC(=O)C(Cc2ccc(OC)cc2)N(C)C(=O)C2CCCN2C(=O)C(C(C)C)NC1=O` (stereo not given) (Ac-TPIVP[NMeY](Me); ester 1-C; configuration not given here): the Potency result in assay [2] and in assay [1] was “inactive” each time.
